Screening data as filed in PubChem.
Efa HMGR inh: E. faecalis class II HMG-CoA reductase inhibition. purified E. faecalis HMGR, NADPH absorbance 340 nm kinetic. inhibition, % at 10 µM. hit rate 0.41% among 190,000. AID 1066;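 active means inhibition above a set limit, the median over all tested compounds plus 3 SD, cut at about 9.5% in these data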;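 further: enzyme runs in reverse so mevalonate oxidation gives rising NADPH absorbance; 0% = complete reaction with DMSO and 100% = background rate lacking mevalonate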
Autophagy mod: alters autophagy in cells; AID 463193; hit rate 0.98% among 190,000; calls only at 10 µM (by protocol); MEF GFP-LC3 puncta imaging; test concentration mostly 10 µM;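 active means percentage of spot-positive cells more than 3 SD above its plate mean, without a fluorescence outlier flag or 80% toxicity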;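 further: spot-positive cell cutoff set from DMSO-treated cells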
Arbovirus anti: blocks arbovirus infection. arbovirus infection cell-based antiviral screen. inhibition, % at 10 µM. hit rate 0.37% among 200,000. AID 1251; in the data active means inhibition above about 30%
Ins promoter up: MIN6 insulin promoter up-regulation | MIN6 insulin promoter-GFP reporter, high-content imaging; active compounds read high | z-score at 5 µM | hit rate 0.3% among 190,000 | AID 1625;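 active means z-score above 3 at 5 µM with at least 500 cells counted in the well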
DTT redox prof: compounds producing H2O2 with reducing agent – biochemical, NIH compound library profiling, artefact control for MLSCN library redox annotation, primary screen | activation, % at 10 µM | AID 878 | DTT-dependent redox cycling H2O2, phenol red/HRP absorbance; 100% = 100 µM peroxide control, 0% = buffer | hit rate 0.03% among 200,000;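 active means activation of at least 50% relative to the plate's high and low controls in the primary single-dose screen; inactive means activation below 50%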;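 further: compound incubated with DTT at 0.8 mM final as the reducing agent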
p47phox inh: blocks human p47phox regulatory protein of NADPH oxidases; P14598; inhibition, % at 24.7 µM; p47phox/p22phox peptide binding, fluorescence polarization, 2 h; hit rate 0.53% among 220,000;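 active means inhibition above about 30%, limit read from the data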;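 further: 0% = p47phox with labelled peptide and 100% = labelled peptide alone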
Target sequence (P14598 whole entry, looked up): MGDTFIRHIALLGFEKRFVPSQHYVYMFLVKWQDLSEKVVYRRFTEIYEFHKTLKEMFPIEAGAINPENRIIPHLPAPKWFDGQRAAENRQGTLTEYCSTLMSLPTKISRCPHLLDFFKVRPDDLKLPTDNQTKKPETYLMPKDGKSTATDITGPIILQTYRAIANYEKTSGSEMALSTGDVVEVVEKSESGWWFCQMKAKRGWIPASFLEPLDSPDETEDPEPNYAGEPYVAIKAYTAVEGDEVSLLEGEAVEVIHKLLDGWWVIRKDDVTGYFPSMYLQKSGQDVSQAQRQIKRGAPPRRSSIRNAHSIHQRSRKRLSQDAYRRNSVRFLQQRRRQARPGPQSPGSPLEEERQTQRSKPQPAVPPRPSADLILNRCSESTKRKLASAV
* hit, by the source's call; i = inactive; ? = inconclusive; . = no result given; + = active, no number. This is a sample that favours compounds with a hit; in the whole collection about 2.2% have one here.

SMILES	Efa HMGR inh	Autophagy mod	Arbovirus anti	Ins promoter up	DTT redox prof	p47phox inh
Cc1c(C=O)c2ccccc2n1CC(=O)N1CCc2ccccc2C1	-2	i	6	.	2	3
Cc1csc(NC(=O)CN(C)S(=O)(=O)c2cccc3cccnc23)n1	-2	i	-5	3*	-3	0
Cc1cc(C)nc(SCCC(=O)Nc2ccccc2)n1	-1	i	-6	-0.15	-8	88*
Cc1nc(COC(=O)c2cc(O)c3ccccc3c2O)cs1	-5	i	0	0.12	-3	49*
O=C1CCC([N+](=O)[O-])C(c2ccc(Cl)cc2Cl)N1 (centres undefined)	-2	i	3	-0.83	3	-14
CC(NC(=O)/C(C#N)=C1\N=C(NC(=O)c2cccs2)c2ccccc21)c1ccccc1 (centres undefined)	-8	i	-9	4*	0	-38
O=C(N/N=C/C(Br)=C/c1ccccc1)c1n[nH]c2c1CCC2	0	+	-36	?	0	-30
Cc1cc(C)c(C#N)c(SCC2COc3ccccc3O2)n1 (centres undefined)	-6	i	0	3.5*	0	-17
Cc1cc(/C=N/Nc2ccc([N+](=O)[O-])cn2)c(C)n1-c1ccc(C(=O)O)cc1	-4	i	3	-0.72	0	-50
CCC(C)NC(=O)CSc1nnc(-c2ccc(Cl)cc2)n1N (centres undefined)	-3	i	12	-0.17	0	53*
CCOc1ccc(-n2c(SCc3ccc(C#N)cc3)nnc2-c2cccnc2)cc1	6	i	-4	.	1	16
O=c1[nH]nc(Cc2ccc3ccccc3n2)c2ccccc12	1	i	-2	0.12	-4	-5
Cc1ccc(C(=O)NNC(=O)c2ccc3ncccc3c2)cc1	-4	i	1	.	0	33*
CCCc1nn2c(=O)c(C(c3ccc(C)cc3)c3c(O)nc4sc(CCC)nn4c3=O)c(O)nc2s1	-1	i	0	0.29	1	149*
Cc1cccc(C)c1NC(=O)N1C(C(=O)O)CSC1C(=O)O (centres undefined)	-1	i	3	0.58	1	67*
CCC(/C=C1\Sc2ccc(OC)cc2N1CC)=C\c1sc2ccc(OC)cc2[n+]1CCCS(=O)(=O)[O-]	2	i	2	-3.3	0	-241
O=C(O)c1cccc2c1C(=O)c1ccccc1-2	.	.	.	0.03	.	-11
N#CC(C#N)=C1C=C2C=C(N3CCOCC3)CCC2CC1 (centres undefined)	-4	i	-7	.	0	65*
N#C/C(=C\c1ccc(C(=O)O)cc1)c1nc2sc3c(c2c(=O)[nH]1)CCCC3	.	.	.	0.02	.	104*
Cc1nc(S/C(=C/c2ccc(-c3cccc(Cl)c3)o2)C(=O)O)n[nH]1	0	i	33*	.	2	-41
CCOc1ccc(N(CC(=O)N2CCC(Cc3ccccc3)CC2)S(C)(=O)=O)cc1	1	i	9	-1.3	0	-4
CCOC(=O)c1c(C)sc2c1N(C(=O)CCl)c1cc(Cl)ccc1S2	-3	+	-34	0.07	0	-7
Cc1ccc(Cl)cc1NC(=S)N(CCN(C)C)C(C)c1ccccn1 (centres undefined)	-3	i	11	.	-1	3
O=C(/C=C/c1ccc2c(c1)OCO2)c1ccc[nH]1	0	i	-1	-0.26	0	81*
CCOC(=O)CCc1c(C)c2ccc(OCc3cc([N+](=O)[O-])ccc3OC)cc2oc1=O	-7	i	-2	-0.01	-3	-24
SMILES	Efa HMGR inh	Autophagy mod	Arbovirus anti	Ins promoter up	DTT redox prof	p47phox inh
Cc1nc(Nc2cccc(C(F)(F)F)c2)nc2c1C(=O)CC(C)C2 (centres undefined)	1	+	-18	-0.06	3	-2
CC(=O)Nc1ccc(S(=O)(=O)N[C@@H](C)C(=O)OCc2cc([N+](=O)[O-])cc3c2OCOC3)cc1	.	.	.	-0.89	.	-7
O=C(OCCN1C(=O)c2cccc3c(N4CCOCC4)ccc(c23)C1=O)c1cccc(Cl)c1	-5	+	-4	1.5	1	-79
CCOC(=O)c1sc(=NC(=O)COc2ccc(Cl)cc2)n(C)c1C	-4	+	3	-0.78	-1	3
COC(=O)/C=C1\N/C(=N\c2nc(C)cc(C)n2)N(c2ccc(C)c(C)c2)C1=O	-2	i	0	-0.05	0	-2
COc1cc2cc(C(=O)O)n(C)c2c(OC)c1OC	0	i	9	-0.01	0	60*
CC1(C)CC(=O)C2=C(C1)OC(N)=C(C#N)C2c1cc2c(cc1[N+](=O)[O-])OCO2 (centres undefined)	-2	i	4	0.03	0	25
O=C(/C=C/c1cn(CC(O)CN2CCCCC2)c2ccccc12)c1cccs1 (centres undefined)	-1	+	-32	4.6*	0	-39
O=C1N/C(=C/c2cccs2)C(=O)N1Cc1ccccc1F	-7	i	1	0.47	1	-3
Cc1ccc(C(=O)C2=C(O)C(=O)N(c3ncccn3)C2c2cccc(Cl)c2)o1 (centres undefined)	.	.	.	0.17	.	.
COCCn1c(SCC(=O)N2CC(=O)Nc3ccccc32)nc2ccccc21	4	i	-4	-0.05	.	-4
Cc1ccc2nc3sc(C(=O)Nc4c(C)[nH]c(=O)[nH]c4=O)c(N)c3cc2c1	-6	i	-5	.	1	-9
CN(CC(O)Cn1c2ccccc2c2ccccc21)S(C)(=O)=O (centres undefined)	-3	i	2	0.31	0	19
CCNC(=O)NC(=O)C(C)Sc1nc2cc(C(=O)OC)ccc2c(=O)n1-c1ccccc1 (centres undefined)	-1	i	43*	-0.59	2	-7
Cc1cc(SCn2nnc3ccccc3c2=O)nc2ccccc12	115*	i	-11	-0.15	0	-1
CCC(CC)C1=NN2C(=N)/C(=C\c3cc(C)n(-c4cccc(C)c4)c3C)C(=O)N=C2S1	-7	+	5	0.38	0	-37
COc1ccc(CC(=O)OCc2cc(=O)n3cc(Br)ccc3n2)cc1OC	17*	i	9	-0.05	0	-14
CC1=C(C(=O)Nc2ccccc2C)C(c2ccc(C)o2)NC(=S)N1 (centres undefined)	-6	i	2	-0.01	0	-3
O=C(CSc1nc2ccccc2c(=O)n1-c1ccccc1)N1CCCc2ccccc21	-6	i	24	-1.1	0	-36
CCc1nn2c(N)c(/C=C3\C=Nc4ccccc43)c(=O)nc2s1	2	i	31*	-0.03	0	-64
OC1(c2cccc(C(F)(F)F)c2)CCN(c2ncnc3c2[nH]c2ccccc23)CC1	-8	+	-45	.	0	-55
CC(=O)Oc1ccc(N(C(C)=O)S(=O)(=O)c2ccc(C)c([N+](=O)[O-])c2)cc1	-6	i	1	0.74	0	0
Cc1cccc2cc(C#N)c(SCc3nnc(-c4ccccc4[N+](=O)[O-])o3)nc12	-7	+	-6	0.3	0	-18
O=C1CCCN1CCCNc1ncnc2c1[nH]c1ccc(Cl)cc12	1	i	-6	-0.88	3	-12
CCOc1cc(/C=N\Nc2ccc([N+](=O)[O-])cc2)ccc1OCC(=O)Nc1ccc(C)c(C)c1	-4	+	-6	.	2	-51
COc1cccc(C(=O)OCCN2CCOCC2)c1	-7	i	4	-0.04	0	-4
